From PubChem BioAssay AID624331 (National Center for Advancing Translational Sciences (NCATS), 2012)
Inconclusive results are not listed. Unmarked numbers belong to inactive results. Calls follow the shape of the dose curve; as a rule, active = well fitted activation curve with a large enough effect; inconclusive = small, poorly fitted or top-dose-only effect; inactive = no such curve, though single readings can be large or run the other way.

Assay: qHTS assay for re-activators of p53 using a Luc reporter: Hit Validation with no p53 Expressed; also: 0% is about no effect
Settings: p53-null cells, luciferase reporter counter-screen; series mostly up to 46.1 µM; activity change, positive = activation: at the top concentration
Summary of the method: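 Without p53 expression, cells (1000/well, Opti-MEM + 10% FBS) were exposed 24 h at 37 deg C to compounds in a 1:5 series from 10 mM stock (top 46.1 µM in well). Luminescent signal read 10 min after Amplite addition; actives flag unspecific activation.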

Row | SMILES | activity change, positive = activation [%]
1 | COc1ccccc1Oc1c(C)oc2c(CN(C)C)c(O)ccc2c1=O | -5.95
2 | C/C(=N\NC(=S)NC1CCCCC1)c1ccccc1 | -26.8
3 | CCOc1ccc(N2C(=O)c3ccccc3NC2(C)CC)cc1 (centres undefined) | 59.9
4 | N#Cc1cc2c(nc1SCC(=O)Nc1nccs1)CCCCC2 | 73.5
5 | CC(=O)N(C)c1ccc(NC(=O)CCN2C(=O)c3ccccc3C2=O)cc1 | -23.3
6 | Cc1ccc(C)c(N2CCN(C(=O)CCc3nc(-c4ccccc4C(F)(F)F)no3)CC2)c1 | 65.2
7 | O=C(Nc1ccccc1N1CCCCC1)c1ccc([N+](=O)[O-])o1 | 6.76
8 | COCCSc1ccccc1C(=O)Nc1cc(C)ccn1 | 21.8
9 | O=C(/C=C/c1cccs1)Nc1ccc(Br)cn1 | 6.73
10 | C/C(Cn1nnc([N+](=O)[O-])n1)=N\NC(=O)c1ccc(C)cc1 | -4.96
11 | CCCCn1c(O)c(N=Nc2ccccc2O)c2ccccc21 | -32.9
12 | O=C(N/N=C\c1cc(Cl)ccc1O)c1ccc(S(=O)(=O)N2CCCCC2)cc1 | -22.2
13 | COC(=O)C1=C(C(=O)c2ccccc2)C(c2ccc(OC)c(OC)c2)Nc2nnnn21 (centres undefined) | -13.2
14 | C#CC(C)(CC)NC(=O)Cn1nnc(-c2ccc(S(C)(=O)=O)cc2)n1 (centres undefined) | -8.63
15 | CCCCn1c(SCC(=O)N2CCCC2=O)nc2cc(S(N)(=O)=O)ccc21 | -34.7
16 | CC1CCCN(C(=O)CN2C(=O)c3ccccc3S2(=O)=O)C1 (centres undefined) | 13.4
17 | CCOc1cc(S(=O)(=O)NC2CCCCCC2)ccc1F | 35.2
18 | CC(C)(C)c1nnc(N/N=C/c2cc(Br)ccc2O)n(N)c1=O | -30.3
19 | CCC(Sc1nc2ccccc2c(=O)n1CCN1CCOCC1)C(=O)NCc1cccnc1 (centres undefined) | -26.9
